Sampled rows, rich in hits. Any-hit rate of the full collection: about 3.7%.
TGFb inhibitor: TGF-b pathway inhibition; HepG2 CAGA-GFP TGF-b/SMAD3 reporter, GFP fluorescence, 18 h; TGF-beta stimulated, 500 pg/mL final; Potency, µM (series often up to 46.1 µM), for the others: at the top dose activity, negative = inhibition, actives largely listed as inhibitors; hit rate 1.2% among 410,000; also: % is scaled to controls: 0 for no effect and ±100 for the full control effect; nearly all actives have a fitted effect of over 65% in size
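HEPG2 CAGA-GFP, 1000 cells/well; 2 h settle, 37 C; cpd via pin tool; TGF-b 500 pg/mL final; 18 h, 37 C; GFP imaging ex488/em500-530; %Activity normalised to -TGF-b and +DMSO controls; CRC fit, curve class.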
GLP1R ag: activates the human GLP-1 receptor | Potency, µM (titrated, usually from 45.6 µM), for the others: at the top dose activation, actives largely listed as activators | hit rate 0.007% among 380,000 | P43220 | HEK293 GLP-1R CRE-luciferase, luminescence, 4-6 h; cells express a hypersensitive GLP-1R form; also: % of control where 0% means no effect
Target sequence (P43220 whole entry, looked up): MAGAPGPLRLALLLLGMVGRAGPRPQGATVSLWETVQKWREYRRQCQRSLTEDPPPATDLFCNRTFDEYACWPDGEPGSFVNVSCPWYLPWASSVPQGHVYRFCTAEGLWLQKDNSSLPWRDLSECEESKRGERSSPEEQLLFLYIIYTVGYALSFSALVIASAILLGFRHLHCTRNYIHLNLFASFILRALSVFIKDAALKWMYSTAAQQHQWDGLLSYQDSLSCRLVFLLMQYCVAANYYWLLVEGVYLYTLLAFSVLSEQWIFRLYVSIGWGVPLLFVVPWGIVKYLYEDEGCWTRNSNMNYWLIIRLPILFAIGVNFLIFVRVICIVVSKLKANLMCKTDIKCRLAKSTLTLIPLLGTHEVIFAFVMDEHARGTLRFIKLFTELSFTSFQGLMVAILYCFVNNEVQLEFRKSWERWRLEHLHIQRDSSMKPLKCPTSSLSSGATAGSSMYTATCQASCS
HepG2 viability: HepG2 cytotoxicity, counter-screen for TGF-b inhibitors; HepG2 CAGA-GFP viability, ATP luminescence, 18 h; AID 588856; Potency, µM (top dose mostly 46.1 µM), inactives show at the highest dose activity change, negative = cytotoxicity, usual class: cytotoxic; hit rate 0.76% among 410,000
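HepG2 CAGA-GFP cells (1000/well, DMEM with 1% FBS) received compound, then TGF-beta at 500 pg/mL final, and were incubated 18 hours at 37 degrees C. Viability was read by CellTiter-Glo luminescence. Media-only wells were set as complete cell-killing and DMSO as no toxicity.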
ATXN2 expr inh: ATXN2 expression inhibition | hit rate 0.72% among 360,000 | HEK-293 ATXN2-luciferase reporter, luminescence, 24 h | Potency, µM (doses to about 57 µM), without a hit: at the top dose activity change, negative = inhibition, most hits filed as inhibitors; also: % is scaled to controls: 0 for no effect and ±100 for the full control effect; nearly all actives have a fitted effect of over 55% in size
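ATXN2-luciferase reporter cells (luciferase flanked by upstream and downstream ATXN2 gene portions) were treated 24 h at 37 °C with compounds at up to 57 uM. SteadyGlo luminescence gave expression; GF-AFC fluorescence gave viability.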
S2 tox: viability counter-screen for ATXN expression inhibitors. S2 cells (HEK-293 line with an ATXN2-luciferase reporter) viability, CellTiter-Fluor protease fluorescence, 24 h. hit rate 0.49% among 400,000. Potency, µM (titrated, usually from 56.7 µM), actives largely listed as cytotoxic; also: nearly all actives have a fitted effect of over 40% in size
GLP1R inv ag: acts as inverse agonist at human GLP-1 receptor; P43220; HEK293 GLP-1R CRE-luciferase, luminescence, 24 h; GLP-1R form is constitutively active; Potency, µM (series often up to 38.3 µM), inactives show at the top dose activity change, negative = inhibition, hits mostly inhibitors; hit rate 1.6% among 410,000; AID 624417; also: % is scaled to controls: 0 for no effect and ±100 for the full control effect; nearly all actives have a fitted effect of over 55% in size
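Seeding at 200 cells/uL, 12 h culture, 24 hr compound treatment, then luciferase reagent and a luminescence read; cells are HEK293 stably expressing a constitutively active GLP-1R plus cAMP-responsive luciferase.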
Starred values were filed as active, the others as inactive. Calls follow the shape of the dose curve; as a rule, active = well fitted curve in the direction sought with a large enough effect; inconclusive = small, poorly fitted or top-dose-only effect, or another doubt; inactive = no such curve, though single readings can be large; an effect the other way counts as inactive or inconclusive. Potency is read from the fitted curve at half-maximal effect.

Results for CCCCCCn1c2c(c(=N)c3c1CCC3)CCC2 ?
TGFb inhibitor: inconclusive; GLP1R ag: 2%; HepG2 viability: -8%; ATXN2 expr inh: 8.9µM*; S2 tox: inactive; GLP1R inv ag: inconclusive

What do the screens show for `Cc1ccc(SCCN2CCC(NC(=O)OCc3ccccc3)CCC2=O)cc1` (stereo not drawn)?
TGFb inhibitor: 0%; GLP1R ag: 12%; HepG2 viability: -12%; ATXN2 expr inh: -2%; S2 tox: inactive; GLP1R inv ag: inconclusive

Results for Cc1ccc(S(=O)(=O)N(C)Cc2ccc(C(=O)N/N=C/c3ccc(OC(F)F)cc3)cc2)cc1 ?
TGFb inhibitor: inconclusive; GLP1R ag: -3%; HepG2 viability: 5%; ATXN2 expr inh: inconclusive; S2 tox: 11µM*; GLP1R inv ag: 5%

How did CCC(C)C(NC(=O)OC(C)(C)C)C(=O)NC1COC2CC(n3cc(F)c(=O)[nH]c3=O)OC12 (stereo not drawn) do in these assays?
TGFb inhibitor: -12%; HepG2 viability: 7%

How did CN(C)c1ccc(C=c2c3ccccc3n3c2cc(-c2ccccc2)[n+]3C)cc1 do in these assays?
TGFb inhibitor: inconclusive; GLP1R ag: -28%; HepG2 viability: 7.9µM*; ATXN2 expr inh: inconclusive; S2 tox: 6µM*; GLP1R inv ag: inconclusive

How did COc1ccc(/C=C/C(=O)c2oc3ccc(F)cc3c2C)cc1 do in these assays?
TGFb inhibitor: -4%; GLP1R ag: -10%; HepG2 viability: -8%; ATXN2 expr inh: 6%; S2 tox: inactive; GLP1R inv ag: 0%

What do the screens show for `COc1ccc(Cl)cc1NC(=O)CSc1nnc(C)n2c1cc1occc12`?
TGFb inhibitor: 0%; HepG2 viability: 0%; GLP1R inv ag: 28%

How did COc1ccc(Cl)cc1NC(=O)CSc1c2c(nc3ccccc13)CCC2 do in these assays?
TGFb inhibitor: inconclusive; HepG2 viability: -37%; GLP1R inv ag: inconclusive

Results for Cc1ccc(C(=O)C(=O)O)cc1C ?
ATXN2 expr inh: 2%; S2 tox: inactive

Results for CCc1ccccc1NC(=O)C(CC)Sc1nc2cc3c(cc2c(=O)n1Cc1ccco1)OCO3 (stereo not drawn) ?
TGFb inhibitor: 6%; GLP1R ag: 26%; HepG2 viability: -6%; ATXN2 expr inh: 16µM*; S2 tox: 18µM*; GLP1R inv ag: -1%

Results for CCCCCCCCCC[n+]1cccc2c3ccccc3ccc21 ?
TGFb inhibitor: 13µM*; GLP1R ag: -4%; HepG2 viability: 11µM*; ATXN2 expr inh: 0.67µM*; S2 tox: inconclusive; GLP1R inv ag: inconclusive

Results for Oc1ccc(C[C@H]2CNCCN2CCc2cccc3ccccc23)cc1 ?
TGFb inhibitor: inconclusive; GLP1R ag: 9%; HepG2 viability: -60%; ATXN2 expr inh: inconclusive; S2 tox: inconclusive; GLP1R inv ag: inconclusive

How did CN(N=O)c1ccc(/C=C2\C=Cc3ccccc32)cc1 do in these assays?
TGFb inhibitor: -5%; HepG2 viability: -4%

How did Cc1ccc(Nc2nc(N/N=C\c3ccc4c(c3)OCO4)nc(N3CCOCC3)n2)cc1 do in these assays?
TGFb inhibitor: -20%; GLP1R ag: 9%; HepG2 viability: -41%; ATXN2 expr inh: inconclusive; S2 tox: inactive; GLP1R inv ag: 4.5µM*

How did O=C1CC(N(CCc2ccccc2)C(=S)Nc2cc(Cl)ccc2Cl)C(=O)N1c1c(Cl)cccc1Cl (stereo not drawn) do in these assays?
TGFb inhibitor: -11%; GLP1R ag: -6%; HepG2 viability: 6%; ATXN2 expr inh: -8%; S2 tox: inactive; GLP1R inv ag: 4.5µM*

How did O=C(CCl)Nc1cccc(S(=O)(=O)NC2=NCCCCC2)c1 do in these assays?
TGFb inhibitor: inconclusive; GLP1R ag: -4%; HepG2 viability: 11µM*; GLP1R inv ag: inconclusive

Compound activity from PubChem BioAssay.
